In PubChem BioAssay AID1159580 (chemical genetic matrix, 2015):
Where “and” joins values, the source holds several entries; their conditions need not be identical. Equal values may be shown once. In all, about 5,500 compounds went through this assay and about 2,000 (36%) were called active. Not shown: some 18% with an inconclusive outcome. Cut-off read from the data, not from the text of the source: active = normalized growth mostly below about 0.91 (no sharp cut-off); inconclusive = no clear call, values can overlap the other calls; inactive = mostly above about 0.92. Some of the results follow.

Assay: chemical genetic growth profiling, strain panel (AID 1159580);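 note: tested at 20 µM; growth read once vehicle control cultures reached saturation at 30 °C; 1 = growth at the plate median or of vehicle wells; lower values mean less growth of the strain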
Details: S. cerevisiae deletion strains, growth OD

Measured: normalized growth

CCCCCCCCCCCCCCCCCCOCC(O)CO (configuration not stated)
inactive: locus YAL013W, strain DEP1, hits give low values 1.01 | locus YAL021C, strain ccr4, hits give low values 1.01 | locus YAL026C, strain drs2, hits give low values 1 | locus YAL030W, strain snc1, hits give low values 0.991 | locus YBL061C, strain skt5, hits give low values 0.987 | locus YBR009C, strain hhf1, hits give low values 0.959 | locus YBR021W, strain FUR4, hits give low values 1.03 | locus YBR023C, strain chs3, hits give low values 0.99 | locus YBR171W, strain sec66, hits give low values 0.999 | locus YBR229C, strain ROT2, hits give low values 1.01 | locus YBR231C, strain swc5, hits give low values 0.981 | locus YBR279W, strain paf1, hits give low values 0.992 | locus YCL011C, strain gbp2, hits give low values 0.988 | locus YCL016C, strain dcc1, hits give low values 0.994 | locus YCL029C, strain bik1, hits give low values 1.01 | locus YCL061C, strain MRC1, hits give low values 0.996 | locus YCL069W, strain vba3, hits give low values 0.998 | locus YCR088W, strain abp1, hits give low values 0.997 | locus YDL005C, strain med2, hits give low values 0.989 | locus YDL035C, strain GPR1, hits give low values 1.02 | locus YDL040C, strain nat1, hits give low values 0.973 | locus YDL074C, strain BRE1, hits give low values 1.06 | locus YDL101C, strain DUN1, hits give low values 1.01 | locus YDL185W, strain tfp1, hits give low values 1.02 | locus YDL192W, strain arf1, hits give low values 1.01 | locus YDR001C, strain nth1, hits give low values 0.995 | locus YDR069C, strain doa4, hits give low values 0.973 | locus YDR101C, strain arx1, hits give low values 1.04 | locus YDR137W, strain rgp1, hits give low values 0.987 | locus YDR150W, strain NUM1, hits give low values 0.998 | locus YDR159W, strain sac3, hits give low values 0.952 | locus YDR162C, strain NBP2, hits give low values 0.991 | locus YDR195W, strain ref2 0.951 | locus YDR297W, strain sur2, hits give low values 0.995 | locus YDR318W, strain mcm21, hits give low values 0.986 | locus YDR334W, strain swr1, hits give low values 0.994 | locus YDR335W, strain msn5, hits give low values 1 | locus YDR388W, hits give low values 1.01 | locus YDR392W, strain spt3, hits give low values 0.858 | locus YDR502C, strain sam2, hits give low values 1.02 | locus YEL003W, strain gim4, hits give low values 0.998 | locus YEL037C, strain rad23, hits give low values 1 | locus YEL061C, strain CIN8 (second series), hits give low values 0.992 | locus YEL061C, strain CIN8, hits give low values 1.01 | locus YER015W, strain faa2, hits give low values 0.989 | locus YER016W, strain bim1, hits give low values 0.994 | locus YER110C, hits give low values 1.01 | locus YER111C, strain swi4, hits give low values 0.979 | locus YER155C, strain BEM2 (second series), hits give low values 0.948 | locus YER155C, strain BEM2, hits give low values 1.01 | locus YER167W, strain BCK2, hits give low values 1 | locus YFR010W, strain ubp6, hits give low values 1.01 | locus YGL078C, strain dbp3, hits give low values 1.02 | locus YGL086W, strain mad1, hits give low values 1.05 | locus YGL167C, strain pmr1, hits give low values 0.986 | locus YGL173C, strain kem1, hits give low values 0.984 | locus YGL227W, strain vid30, hits give low values 0.985 | locus YGL240W, strain doc1, hits give low values 0.966 | locus YGL248W, strain PDE1, hits give low values 1 | locus YGL253W, strain hxk2, hits give low values 1 | locus YGR135W, strain pre9, hits give low values 0.968 | locus YGR252W, strain gcn5, hits give low values 0.969 | locus YHR013C, strain ard1, hits give low values 0.938 | locus YHR027C, strain rpn1, hits give low values 0.998 | locus YHR030C, strain SLT2, hits give low values 1.01 and 1.02 | locus YHR079C, strain IRE1 (second series), hits give low values 1 | locus YHR079C, strain IRE1, hits give low values 0.993 | locus YHR094C, strain hxt1, hits give low values 1.01 | locus YHR129C, strain ARP1, hits give low values 1.01 | locus YHR142W, strain chs7, hits give low values 1.04 | locus YHR200W, strain rpn10, hits give low values 1.01 | locus YIL066C, strain RNR3, hits give low values 1.01 | locus YIL073C, strain SPO22, hits give low values 1.01 | locus YIL125W, strain kgd1, hits give low values 1.01 | locus YIR030C, strain dcg1, hits give low values 1 | locus YJL092W, strain hpr5, hits give low values 0.999 | locus YJL095W, strain BCK1 (second series), hits give low values 0.998 | locus YJL095W, strain BCK1, hits give low values 1.02 and 0.984 | locus YJL115W, strain asf1, hits give low values 0.987 | locus YJL129C, strain trk1, hits give low values 0.984 | locus YJL134W, strain LCB3, hits give low values 0.997 | locus YJL154C, strain vps35, hits give low values 0.992 | locus YJL164C, strain tpk1, hits give low values 1 | locus YJL166W, strain qcr8, hits give low values 0.99 | locus YJL168C, strain set2, hits give low values 0.999 | locus YJL187C, strain SWE1 (second series), hits give low values 1.03 | locus YJL187C, strain SWE1, hits give low values 0.996
